Our source for the growth inhibition values is PubChem BioAssay (NCI).

About 79,000 compounds went through this panel and 15% of them were active in at least one assay; those are over-represented in the sample as a whole. Unmarked numbers belong to inactive results. Active and inactive are the calls of the source. No stated cut-off is given here; in the data, active means growth inhibition above about 70%; inactive means the rest.

A short description of test [1]: NCI Yeast Anticancer Drug Screen. Data for the rad50 strain (AID 155).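 Further: 0% = growth of vehicle-only cultures of the same strain.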 The following applies: S. cerevisiae rad50 strain growth inhibition; at 50.0 µM; stronger effect = higher value. In outline: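 Growth of the mutant yeast was measured after compound exposure and referenced to vehicle-treated cultures.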
Test [2] is described as follows: NCI Yeast Anticancer Drug Screen. Data for the mec2-1 strain (AID 157). The following applies: S. cerevisiae mec2-1 strain, at 50.0 µM, stronger effect = higher value. Put shortly: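 Mutant yeast (mec2-1) grown with compound; growth inhibition relative to vehicle control reported.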
Test [3] in a line: NCI Yeast Anticancer Drug Screen. Data for the sgs1 mgt1 strain (AID 161).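 Further: 0% = growth of cultures given vehicle only.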 Conditions: S. cerevisiae sgs1 mgt1 strain, at 50.0 µM, stronger effect = higher value. Put shortly:
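This yeast growth screen uses a strain with defined DNA-repair lesions; compound-treated growth is compared with vehicle-treated growth.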

Test [4] is described as follows: NCI Yeast Anticancer Drug Screen. Data for the cln2 rad14 strain (AID 165).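 Further: 0% = growth equal to vehicle treated cultures.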 The following applies: S. cerevisiae cln2 rad14 strain, at 50.0 µM, stronger effect = higher value. Put shortly: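 Readout is yeast growth inhibition versus vehicle-treated controls, using a strain with cln2 and rad14 alterations exposed to compound.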
Test [5] is described as follows: NCI Yeast Anticancer Drug Screen. Data for the bub3 strain (AID 167). The following applies: S. cerevisiae bub3 mutant strain, at 50.0 µM, stronger effect = higher value. In outline: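 Whole-cell yeast assay. The mutant strain was incubated with compounds, and growth inhibition was determined by comparison with vehicle-treated cells.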
A short description of test [6]: NCI Yeast Anticancer Drug Screen. Data for the mlh1 rad18 strain (AID 175). Conditions: S. cerevisiae mlh1 rad18 strain growth inhibition; at 50.0 µM; stronger effect = higher value. Put shortly:
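Genetically defined yeast (DNA repair-deficient) exposed to compounds; growth inhibition determined relative to vehicle.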

On to `CCOC(=O)/C(OC(C)=O)=C1/C=C(C(=O)c2ccccc2)CCC1`, for which the growth inhibition in test [1] is 7.8%; in test [2], 25.2%; in test [3] it was 11.9%; in test [4], -4.1%; in test [5] it was 27.1%; in test [6], 7.4%.

On to `CCOC(=O)[C@]1(Br)CC[C@]1(Br)C(=O)OCC`, for which the growth inhibition is 16.2% in test [1]; -12.7% in test [2]; -4.95% in test [3]; 10% in test [4]; -29.1% in test [5]; -62.8% in test [6].

In the case of `Cc1ccc(S(=O)(=O)OCOS(=O)(=O)c2ccc(C)cc2)cc1`, the growth inhibition in test [1] is 23.1%; in test [2], 22.2%; in test [3] it was 4.95%; in test [4] it was 3.15%; in test [5], -34.4%; in test [6], -25.2%.

For the molecule `O=C(CC(=O)c1ccc(Cl)s1)C(=O)NC1C2CC3CC(C2)CC1C3` (stereo not given), the growth inhibition was -15% in test [1]; 15.9% in test [2]; 7.9% in test [3]; -26.6% in test [4]; 12.2% in test [5]; 3.55% in test [6].

For the molecule `O=C(O)CCc1nc2ccccc2[nH]1`, the growth inhibition was -9.3% in test [1]; -4.9% in test [2]; -23.8% in test [3]; 39.1% in test [4]; -43.9% in test [5]; -1% in test [6].

In the case of `CC1OC(OC2C(OC3C[C@@]4(C)C(C[C@H](O)[C@H]5[C@H](C6(C)CCC(C(C)(C)O)O6)CCC54C)[C@]4(C)CC[C@@H](O)C(C)(C)C34)OC(CO)C(O)C2O)C(O)C(O)C1O` (stereo not given in full) (tested in a mixture with another compound), the growth inhibition in test [1] is -7.6%; in test [2], -20.1%; in test [3], -3.45%; in test [4] it was -26.7%; in test [5], -8.5%; in test [6], -72.5%.

As for `CC(=O)OC1CCC2(C)C(CCC3C2CCC2(C)C3CC3OC(CCC(C)CO)C(C)C32)C1` (stereo not given), the growth inhibition is 14.8% in test [1]; 8.55% in test [2]; -0.45% in test [3]; 19.6% in test [4]; -0.75% in test [5]; 10.1% in test [6].

On to `O=C(Nc1ccn(C2CCC(CO)O2)c(=O)n1)c1ccccc1` (stereo not given), for which the growth inhibition in test [1] is 35.8%; in test [2], -3.05%; in test [3] it was -16.7%; in test [4], -23.8%; in test [5], 4.25%; in test [6], -7.55%.

Consider `O=C1CSC(c2cccc(O)c2)N1c1nncs1` (stereo not given), for which the growth inhibition was 6.75% in test [1]; 12.9% in test [2]; 21.9% in test [3]; 12.7% in test [4]; 14.2% in test [5]; 15.2% in test [6].

Consider `CCN1C(=O)N(CC)C2(CC(=O)c3ccccc3O2)C1=O` (stereo not given), for which the growth inhibition in test [1] is 15.2%; in test [2], -3.45%; in test [3] it was 20.2%; in test [4], 7.15%; in test [5], 20.1%; in test [6], 19.6%.

For `COC(=O)C1CC(=O)CCC1c1ccccc1` (stereo not given), the growth inhibition in test [1] was 1.5%; in test [2], -7.25%; in test [3], -16.1%; in test [4], -6.45%; in test [5], -7.55%; in test [6], -16.6%.

`CSc1nccc(=O)n1C`: the growth inhibition in test [1] is 9.6%; in test [2], -14.8%; in test [3] it was -9.8%; in test [4] it was -52.6%; in test [5], -21.6%; in test [6] it was -2.15%.

As for `O=CC(=C\c1cccs1)/C(C=O)=C\c1cccs1`, the growth inhibition is 99.3% (active) in test [1]; 99.5% (active) in test [2]; 99.5% (active) in test [3]; 99.1% (active) in test [4]; 99.4% (active) in test [5]; 88.5% (active) in test [6].

As to `Cc1cc(C)c(N=Nc2cc(C)c(N)cc2N)c(S(=O)(=O)O)c1`, the growth inhibition in test [1] was -21.6%; in test [2], -1.35%; in test [3], -2.1%; in test [4] it was -61.5%; in test [5], 7.3%; in test [6], 10.8%.

As to `O=c1[nH]cnc2c1ncn2CCCCO`, the growth inhibition is -0.15% in test [1]; -5.25% in test [2]; 1.6% in test [3]; 2.7% in test [4]; -0.05% in test [5]; 10.4% in test [6].

With `O=C1C=C/C(=N/c2ccc(O)o2)c2ccccc21`, the growth inhibition in test [1] was 36.8%; in test [2] it was 52.3%; in test [3] it was 20.1%; in test [4] it was 8.4%; in test [5] it was 17.8%; in test [6], 60%.

Regarding `Nc1nc(N)c2nc(-c3ccc([N+](=O)[O-])cc3)c(Cl)nc2n1`, the growth inhibition in test [1] was -8.2%; in test [2], -16.3%; in test [3] it was -11.9%; in test [4], -44.9%; in test [5], -27%; in test [6], -28.7%.

With `Cc1c(C(=O)Nc2ccccc2)nnn1-c1ccnc2cc(C(F)(F)F)ccc12`, the growth inhibition in test [1] was -13.8%; in test [2] it was -6.75%; in test [3], -8.85%; in test [4], -4.05%; in test [5], -5.6%; in test [6], 2%.

With `CCC(CC)COC(=O)c1ccccc1C(=O)OCC(CC)CC`, the growth inhibition in test [1] is -18.9%; in test [2], -33.3%; in test [3] it was -0.35%; in test [4], 3.6%; in test [5] it was -2.75%; in test [6] it was -16%.

Turning to `CC(C)C(C)(C(N)=O)C(C)C`, the growth inhibition is 14.3% in test [1]; 17.4% in test [2]; 10.2% in test [3]; 17.9% in test [4]; -1.25% in test [5]; -1.4% in test [6].
